Laboratory results from PubChem BioAssay (Tox21).
“And” between values parts separate entries of the source, which are not always exact repeats. Equal values may be shown once. Results filed as inconclusive are left out. Entries that show only a call come without a potency. The source holds several records for some structures; these can differ, active in one and inactive in another. The source made the active and inactive calls. Unless noted, the call rests on the fitted dose curve; in most records, active means well fitted curve in the direction sought with a large enough effect in the repeat runs; inconclusive means weak or mixed curves; inactive means no such curve, though single readings can be large; an effect the other way counts as inactive or inconclusive.

Experiments:
[1] = qHTS RealTime-Glo MT Cell Viability Assay in HEK293 cells - 0 hour (AID 1224880); further: top concentration of the series differs between compounds; nearly all actives have a fitted effect of over 45% in size
Procedure, shortened: (§1)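 HEK293 + NanoLuc + prosubstrate, 600 cells/well; 5 h, 37 C/5% CO2; compound 23 nL in DMSO by pintool; 37 C; luminescence read at 0, 8, 16, 24, 32 and 40 h time points.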

[2] = A CellTox Green Cytotoxicity Assay to monitor cytotoxicity in HEK293 cells - 32 hour (AID 1224881); further: nearly all actives have a fitted effect of over 40% in size
Procedure, shortened: (§2)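 Tox21 screen in HEK293: membrane-impermeant cyanine dye fluoresces on binding dead-cell DNA; compound pinned 5 h post-seeding, plates held at 37 C, signal read repeatedly through 40 h.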

[3] = A CellTox Green Cytotoxicity Assay to monitor cytotoxicity in HepG2 cells - 0 hour (AID 1224882); further: nearly all actives have a fitted effect of over 35% in size
Procedure, shortened: (§3)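 Measurements at 0, 8, 16, 24, 32 and 40 h of treatment captured CellTox Green fluorescence in HepG2 cells that had been co-plated with reagent and preincubated 5 h at 37 C/5% CO2.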

[4] = A CellTox Green Cytotoxicity Assay to monitor cytotoxicity in HepG2 cells - 32 hour (AID 1224883); further: nearly all actives have a fitted effect of over 50% in size
Procedure, shortened: as §3

[5] = A CellTox Green Cytotoxicity Assay to monitor cytotoxicity in HEK293 cells - 8 hour (AID 1224884); further: nearly all actives have a fitted effect of over 35% in size
Procedure, shortened: as §2

[6] = qHTS RealTime-Glo MT Cell Viability Assay in HepG2 cells - 16 hour (AID 1224885); further: nearly all actives have a fitted effect of over 50% in size
Procedure, shortened: (§4)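 Compound treatment began 5 h after plating HepG2 cells (600/well) with NanoLuc luciferase and prosubstrate. Plates stayed at 37 C for 40 h; luminescence was captured at six time points, 0 h through 40 h.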

[7] = qHTS RealTime-Glo MT Cell Viability Assay in HEK293 cells - 24 hour (AID 1224886); further: top concentration of the series differs between compounds; nearly all actives have a fitted effect of over 50% in size
Procedure, shortened: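 Quantitative high-throughput screen of the Tox21 10K library in HEK293: cells and RealTime-Glo reagents plated together, compound added at 5 h, luminescence monitored through 40 h at 37 C.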

[8] = qHTS RealTime-Glo MT Cell Viability Assay in HEK293 cells - 8 hour (AID 1224887); further: top concentration of the series differs between compounds; nearly all actives have a fitted effect of over 50% in size
Procedure, shortened: as §1

[9] = A CellTox Green Cytotoxicity Assay to monitor cytotoxicity in HEK293 cells - 16 hour (AID 1224888); further: nearly all actives have a fitted effect of over 35% in size
Procedure, shortened: as §2

[10] = qHTS RealTime-Glo MT Cell Viability Assay in HepG2 cells - 0 hour (AID 1224889); further: nearly all actives have a fitted effect of over 50% in size
Procedure, shortened: as §4

[11] = A CellTox Green Cytotoxicity Assay to monitor cytotoxicity in HepG2 cells - 8 hour (AID 1224890); further: nearly all actives have a fitted effect of over 45% in size
Procedure, shortened: as §3

[12] = qHTS assay to identify small molecule antagonists of the estrogen receptor alpha (ER-alpha) signaling pathway using the BG1 cell line in the presence of 0.1 nM 17-beta-estradiol - cell viability counter screen (AID 1259241); further: nearly all actives have a fitted effect of over 40% in size
Procedure, shortened: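 Viability in VM7Luc4E2 cells after 22 hr compound exposure under 0.1 nM 17beta-estradiol stimulation, by CellTiter-Fluor.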

[13] = qHTS assay to identify small molecule antagonists of the androgen receptor (AR) signaling pathway using the MDA cell line in the presence of 0.5 nM R1881 - cell viability counter screen (AID 1259242); further: nearly all actives have a fitted effect of over 45% in size
Procedure, shortened: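 Concentration-response screen of compounds for toxicity in MDA-kb2 reporter cells: 16 hr at 37C with 0.5 nM R1881, endpoint live-cell protease fluorescence measured in the reporter wells.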

[14] = target: Estrogen receptor (Homo sapiens) (UniProt P03372); assay: qHTS assay to identify small molecule antagonists of the estrogen receptor alpha (ER-alpha) signaling pathway using the BG1 cell line in the presence of 0.1 nM 17-beta-estradiol (AID 1259244); further: nearly all actives have a fitted effect of over 50% in size
Procedure, shortened: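 Compounds were tested against 0.1 nM (final) 17beta-estradiol in VM7Luc4E2 cells, which express full-length ER-alpha and an ERE-luciferase reporter; luminescence was recorded following 22 h exposure.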

[15] = qHTS assay to identify small molecule phospholipidosis (PLD) inducers (AID 1259344; active means well fitted curve in the direction sought with a large enough effect; an effect the other way counts as inactive or inconclusive)
Procedure, shortened: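 Image-based: LipidTOX Red pit count/intensity per well and per cell; HepG2, 24 h compound at 37 C, PFA fixation, Hoechst counterstain.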

[16] = qHTS assay to identify small molecule HDAC inhibitors (AID 1259364);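 further: wild-type HCT-116 cells with endogenous class I/II HDAC activity; top concentration of the series differs between compounds; nearly all actives have a fitted effect of over 45% in size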
Procedure, shortened: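 Screening used wild-type human colon HCT-116 cells incubated overnight, dosed with compounds for 2 hours, and assayed with a homogeneous luminogenic HDAC I/II reagent for 30 minutes at room temperature.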

[17] = qHTS assay to identify small molecule HDAC inhibitors - cell viability counter screen (AID 1259365)
Procedure, shortened: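 Cytotoxicity was gauged in wild-type HCT-116 cells after a brief 2hr treatment with DMSO-dissolved compounds at 37C and 5% CO2, using CellTiter-Glo luminescence developed for 30min at room temperature.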

[18] = qHTS assay to identify small molecule agonists of the sonic hedgehog signaling (Shh) pathway - cell viability counter screen (AID 1259366); further: nearly all actives have a fitted effect of over 50% in size; further: potency means the concentration at half of the fitted maximal effect
Procedure, shortened: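 Stable Gli1-Luc NIH/3T3 clone, 2,000 cells/well. Compound exposure 24hr at 37C. Read-out: CellTiter-Fluor fluorescence.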

[19] = qHTS assay to identify small molecule antagonists of the sonic hedgehog signaling (Shh) pathway - cell viability counter screen (AID 1259367); further: nearly all actives have a fitted effect of over 55% in size; further: potency means the concentration at half of the fitted maximal effect
Procedure, shortened: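 Tox21 library chemicals were tested on a Gli1-Luc NIH/3T3 clone (2,000 cells/well) stimulated by conditioned medium; viability was quantified as fluorescence from CellTiter-Fluor reagent added at 23 hr.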

[20] = target: Androgen receptor (Homo sapiens) (UniProt P10275); assay: qHTS assay to identify small molecule antagonists of the androgen receptor (AR) signaling pathway using the MDA cell line in the presence of 0.5 nM R1881 (AID 1259243); further: nearly all actives have a fitted effect of over 50% in size
Procedure, shortened: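 With R1881 held at 0.5 nM (final), compound effects on MMTV-luciferase expression in MDA-kb2 cells were scored by luminescence after a 16 hr, 37C incubation.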

Chain of Estrogen receptor (Homo sapiens) (P03372 whole entry, looked up): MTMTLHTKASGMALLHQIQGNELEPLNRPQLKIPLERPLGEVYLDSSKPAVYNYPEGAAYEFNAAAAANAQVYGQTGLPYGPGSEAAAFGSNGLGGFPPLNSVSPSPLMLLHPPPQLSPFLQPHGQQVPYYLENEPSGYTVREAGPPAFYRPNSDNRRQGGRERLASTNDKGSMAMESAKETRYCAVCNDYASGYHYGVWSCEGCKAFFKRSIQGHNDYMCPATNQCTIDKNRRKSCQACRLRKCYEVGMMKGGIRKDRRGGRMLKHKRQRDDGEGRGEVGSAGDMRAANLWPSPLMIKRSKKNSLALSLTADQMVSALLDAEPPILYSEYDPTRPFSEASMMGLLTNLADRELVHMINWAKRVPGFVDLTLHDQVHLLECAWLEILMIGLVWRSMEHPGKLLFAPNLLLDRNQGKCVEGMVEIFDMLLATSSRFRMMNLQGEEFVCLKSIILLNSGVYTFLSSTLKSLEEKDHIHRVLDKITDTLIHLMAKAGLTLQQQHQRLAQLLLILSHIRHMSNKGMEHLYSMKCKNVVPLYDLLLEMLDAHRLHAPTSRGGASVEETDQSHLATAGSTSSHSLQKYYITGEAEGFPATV
Chain of Androgen receptor (Homo sapiens) (P10275 whole entry, looked up): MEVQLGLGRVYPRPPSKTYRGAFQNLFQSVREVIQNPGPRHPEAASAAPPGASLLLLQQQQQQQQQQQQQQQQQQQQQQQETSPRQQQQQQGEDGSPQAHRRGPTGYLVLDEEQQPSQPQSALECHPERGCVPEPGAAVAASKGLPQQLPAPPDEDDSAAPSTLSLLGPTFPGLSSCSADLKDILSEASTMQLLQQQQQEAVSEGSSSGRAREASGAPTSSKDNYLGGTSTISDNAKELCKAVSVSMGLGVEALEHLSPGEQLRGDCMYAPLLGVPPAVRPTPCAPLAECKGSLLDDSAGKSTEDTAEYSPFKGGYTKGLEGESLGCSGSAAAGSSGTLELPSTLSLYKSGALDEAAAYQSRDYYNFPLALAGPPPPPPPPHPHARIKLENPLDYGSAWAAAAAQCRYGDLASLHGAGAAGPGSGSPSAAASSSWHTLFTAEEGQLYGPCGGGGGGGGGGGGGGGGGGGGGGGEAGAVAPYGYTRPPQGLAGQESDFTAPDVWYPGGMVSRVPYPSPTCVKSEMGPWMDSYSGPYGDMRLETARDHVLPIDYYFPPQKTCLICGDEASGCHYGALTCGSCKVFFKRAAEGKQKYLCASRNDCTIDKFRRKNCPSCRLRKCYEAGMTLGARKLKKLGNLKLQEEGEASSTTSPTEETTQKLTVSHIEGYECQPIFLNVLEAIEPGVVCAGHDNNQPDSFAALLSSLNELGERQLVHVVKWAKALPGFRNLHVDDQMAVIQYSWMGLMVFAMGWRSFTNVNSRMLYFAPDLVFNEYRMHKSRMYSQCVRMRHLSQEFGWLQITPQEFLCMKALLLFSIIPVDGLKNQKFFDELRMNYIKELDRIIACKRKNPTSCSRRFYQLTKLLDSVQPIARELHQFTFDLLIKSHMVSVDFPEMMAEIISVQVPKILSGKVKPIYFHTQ

Row | Structure (SMILES) | Potency [1] | Potency [2] | Potency [3] | Potency [4] | Potency [5] | Potency [6] | Potency [7] | Potency [8] | Potency [9] | Potency [10] | Potency [11] | Potency [12] | Potency [13] | Potency [14] | outcome [15] | Potency [16] | outcome [17] | Potency [18] | Potency [19] | Potency [20]
1 | COc1ccc2[nH]cc(CCNC(C)=O)c2c1 | inactive | inactive | inactive | inactive | inactive | inactive | inactive | inactive | inactive | inactive | inactive | inactive | inactive | inactive | inactive | inactive | inactive | inactive | inactive | 
2 | Cc1ccc(C)c(OCCCC(C)(C)C(=O)O)c1 | inactive | inactive | inactive | inactive | inactive | inactive | inactive | inactive | inactive | inactive | inactive | inactive | inactive | inactive | inactive | inactive | inactive | inactive | inactive | inactive
3 | Cn1cc[nH]c1=S | inactive | inactive | inactive | inactive | inactive | inactive | inactive | inactive | inactive | inactive | inactive | inactive | inactive | inactive | inactive | inactive | inactive | inactive | inactive | 
4 | Cc1noc(NS(=O)(=O)c2ccc(N)cc2)c1C | inactive | inactive | inactive | inactive | inactive | inactive | inactive | inactive | inactive | inactive | inactive | inactive | inactive | inactive | inactive | inactive | inactive | inactive | inactive | 
5 | Cc1cn([C@H]2C[C@H](N=[N+]=[N-])[C@@H](CO)O2)c(=O)[nH]c1=O | inactive | inactive | inactive | inactive | inactive | inactive | inactive | inactive | inactive | inactive | inactive | inactive | inactive | inactive | inactive | inactive | inactive | inactive | 70.5 µM (active) and inactive | 
6 | OC(Cn1cncn1)(Cn1cncn1)c1ccc(F)cc1F | inactive | inactive | inactive | inactive | inactive | inactive | inactive | inactive | inactive | inactive | inactive | inactive | inactive | inactive | inactive | inactive | inactive | inactive | inactive | 
7 | Nc1ccc(O)c(C(=O)O)c1 | inactive | inactive | inactive | inactive | inactive | inactive | inactive | inactive | inactive | inactive | inactive | inactive | inactive | inactive | inactive | inactive | inactive | inactive | inactive | 
8 | O=C(C1CCCCC1)N1CC(=O)N2CCc3ccccc3C2C1 (stereo unspecified) | inactive | inactive | inactive | inactive | inactive | inactive | inactive | inactive | inactive | inactive | inactive | inactive | inactive |  | inactive | inactive | inactive |  | inactive | 
9 | CCOc1ccc(NC(=O)CC(C)O)cc1 (stereo unspecified) | inactive | inactive | inactive | inactive | inactive | inactive | inactive | inactive | inactive | inactive | inactive | inactive | inactive |  | inactive | inactive | inactive | inactive | inactive | 
10 | O=NO | inactive | inactive | inactive | inactive | inactive | inactive | inactive | inactive | inactive | inactive | inactive | inactive | inactive |  |  | inactive | inactive | inactive | inactive | 
11 | O=C(O)CS | inactive | inactive | inactive | inactive | inactive | inactive | inactive | inactive | inactive | inactive | inactive | inactive | inactive | inactive |  | inactive | inactive | inactive and 30.9 µM (active) | inactive | 
12 | C/C=C/c1ccc(OC)cc1 | inactive | inactive | inactive | inactive | inactive | inactive | inactive | inactive | inactive | inactive | inactive | inactive | inactive |  | inactive | inactive | inactive | inactive | inactive | 
13 | O=C(c1ccccc1)C(O)c1ccccc1 (stereo unspecified) | inactive | inactive | inactive | inactive | inactive | inactive | inactive | inactive | inactive | inactive | inactive | inactive | inactive |  | inactive | inactive | inactive | inactive | inactive | 
14 | O=C(O)C(=O)O | inactive | inactive | inactive | inactive | inactive | inactive | inactive | inactive | inactive | inactive | inactive | inactive | inactive |  |  | inactive | inactive | inactive | inactive | 
15 | NC(=O)c1ccccc1O | inactive | inactive | inactive | inactive | inactive | inactive | inactive | inactive | inactive | inactive | inactive | inactive | inactive | inactive | inactive | inactive | inactive | inactive | inactive | 
